Screening results: PubChem, several laboratories
Rows were chosen to be rich in hits. Some 4% of all compounds tested hit in one or more screens of this group.
Arbovirus inh = arbovirus infection inhibition; arbovirus infection cell-based antiviral screen; inhibition, % at 10 µM; actives 0.37% (n = 200,000); AID 1251; in the data active = inhibition above about 30%
ROMK primary = modulators of human ROMK potassium channel; P48048; Tet-inducible ROMK, thallium flux fluorescence; actives lie on both sides; B-score at 10 µM; actives 2% (n = 130,000);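 active = signal ratio slope over the read window, or its plate-corrected B-score, at least 3 SD from the plate mean, either direction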;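 also: B-score of the F/F0 ratio slope over 7 to 12 s after thallium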
Target sequence (P48048 whole entry, looked up): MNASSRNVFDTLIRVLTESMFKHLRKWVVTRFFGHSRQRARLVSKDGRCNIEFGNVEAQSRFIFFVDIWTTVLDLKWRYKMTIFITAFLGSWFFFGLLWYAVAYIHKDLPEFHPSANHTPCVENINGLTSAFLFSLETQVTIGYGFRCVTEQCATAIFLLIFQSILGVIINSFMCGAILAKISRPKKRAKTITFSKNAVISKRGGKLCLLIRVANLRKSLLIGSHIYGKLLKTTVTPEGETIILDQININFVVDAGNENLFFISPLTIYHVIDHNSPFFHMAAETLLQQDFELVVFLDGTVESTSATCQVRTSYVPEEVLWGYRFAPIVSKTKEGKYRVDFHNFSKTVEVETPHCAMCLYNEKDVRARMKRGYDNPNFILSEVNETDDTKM
HSV augment = increases HSV replication in cells; HSV replication augmentation in cells, fold increase; maximum fold increase; actives 0.005% (n = 220,000); AID 1956; in the data active = maximum fold increase above about 1.5; inconclusive = no clear call, values can overlap the other calls; tested in PC3 cells
KCC2 mod = KCC2 (human) Cl- transport modulation | Q9H2X9 | KCC2 cells, thallium flux FluoZin-2 fluorescence | B-score of Tl+ flux slope (higher = more flux/activation; lower = inhibition) at 10 µM | actives 2.2% (n = 190,000) | AID 1456;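 active = thallium flux slope and its plate-corrected score both differing from the plate sample mean at a set confidence after two filtering rounds, in either direction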;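 also: slope of fluorescence scaled to starting intensity during 10 to 20 s after thallium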
Measles CPE = protection of cells from measles virus | Measles virus-infected cells, CPE protection, absorbance | protection (pct of control), % at 4 µM | actives 1.5% (n = 140,000); in the data active = protection mostly above about 24%, no sharp cut-off; inactive = mostly below about 26%
An asterisk follows results filed as active; i = inactive; u = inconclusive; x = no result given.

SMILES	Arbovirus inh	ROMK primary	HSV augment	KCC2 mod	Measles CPE
CCCCn1nnnc1SCC(=O)Nc1sc2c(c1C#N)CCCC2	12	-0.45	i	-0.21	17
Cn1c(C(=O)N2COCC2(C)C)cc2c(=O)n3ccccc3nc21	6	0.012	x	x	22*
CCCNc1cc(C)c(C#N)c2nc3ccccc3n12	-3	-0.4	i	0.28	21
COc1ccccc1C(=O)Nc1nnc(-c2ccc(F)cc2)o1	0	x	i	0.22	3
CC(Sc1nc2c(c(=O)n(C)c(=O)n2C)n1Cc1cc2c(cc1Cl)OCO2)C(=O)O (centres undefined)	3	0.46	i	x	53*
Cn1c(NC(=O)c2ccco2)c(-c2ccc(Cl)cc2)c(=O)c2ccccc21	1	x	i	0.075	6
Cc1c(N2C(=O)/C(=C/c3cccc4ccccc34)SC2=S)c(=O)n(-c2ccccc2)n1C	x	x	i	-6.8*	x
COc1ccccc1N(C)S(=O)(=O)c1ccc(C(=O)OCC(=O)N(C(C)C)C(C)C)cc1	-1	0.11	i	-0.11	x
CC(C)(C)c1ccc(C(=O)NC(=S)Nc2nc3c(s2)CCCC3)cc1	-3	0.95	i	12*	11
CCOC(=O)c1nn(-c2ccc(Cl)cc2)c2nc(Nc3ccccc3)cc(=O)n12	42*	-0.49	x	1.7	3
O=C1NC(=S)S/C1=C\c1ccc(SCc2ccco2)o1	18	-2.8*	i	119*	11
Clc1cccc(NCc2nnc(SCc3ccc(Cl)cc3Cl)o2)c1	-11	x	i	0.072	9
Cn1c(/C(C#N)=C/c2ccc(O)cc2)nc2ccccc21	x	x	i	-1.9	x
Cc1ccc(C(=O)NC(=S)Nc2ccc(S(=O)(=O)N3CCN(C)CC3)cc2)cc1	9	0.11	x	-0.057	63*
Cc1ccc(S(=O)(=O)N2CCN(C(=S)NCc3ccc4c(c3)OCO4)CC2)cc1	-10	-0.2	i	0.82	x
COc1cccc(N=Cc2ccc(O)cc2O)c1	1	-0.48	i	0.31	35*
Cc1nn(CC(=O)Nc2cc(S(=O)(=O)N(C)C)ccc2Cl)c(C)c1[N+](=O)[O-]	3	x	i	1.6	41*
O=S(=O)(c1ccc(-c2ccon2)s1)N1CCN(c2ccccn2)CC1	x	x	i	0.0063	x
Cc1c(C(=O)NC(=S)Nc2ccccc2N2CCCC2)cccc1[N+](=O)[O-]	6	0.88	i	13*	7
c1ccc(CCn2nnnc2C(c2cccs2)N2CCN(Cc3ccc4c(c3)OCO4)CC2)cc1 (centres undefined)	9	-3.1*	i	-0.28	11
Cc1nc(-c2ccccc2)nc2[nH]c(-c3ccccc3)cc(=O)c12	4	0.94	i	x	4
Cc1noc(C)c1S(=O)(=O)N1CCC(C(=O)N2CCN(C3CCCC3)CC2)CC1	0	0.033	x	x	43*
N#Cc1nc(Cc2cccc3ccccc23)oc1NCCCn1ccnc1	-4	x	i	-3.4*	23
CCn1c(NC(=S)Nc2ccccc2)nc2ccccc21	-3	x	i	13*	8
COc1ccc(Cn2c(C)c(C)c(C#N)c2NC(=O)Nc2cccc(Cl)c2)cc1	79*	x	u	0.4	3
SMILES	Arbovirus inh	ROMK primary	HSV augment	KCC2 mod	Measles CPE
CC[C@@H](C)[C@H](NC(=O)OC(C)(C)C)c1nnc(S(=O)(=O)Cc2cc(C)ccc2C)o1	-45	-1.5	i	-6.4*	1
COc1cc(C(=O)OCC(=O)c2cc(C)n(C)c2C)cc(NC(=O)c2ccco2)c1OC	9	-0.23	i	x	53*
CNc1cc(CSC)nc(SCc2ccc(Cl)cc2Cl)n1	-6	x	i	0.78	26*
COc1ccc(C(c2nnnn2Cc2ccccc2)N2CCN(c3ccccc3)CC2)cc1 (centres undefined)	1	x	i	-1.4	3
O=C(/C=C/c1ccc(O)c(O)c1)O[C@H](Cc1ccc(O)c(O)c1)C(=O)O	x	x	i	1.4	x
O=C(NCCCc1ccccc1)c1ccccc1O	-1	-0.5	i	-2.2	2
Cc1nn(CC(=O)NCc2ccco2)c(C)c1[N+](=O)[O-]	x	0.37	i	0.31	x
N/C(CN1CCCCC1)=N\S(=O)(=O)c1cc(Cl)cc(Cl)c1	x	x	i	x	x
CCCCNC(=S)NC(=O)c1ccccc1Br	-7	-0.42	i	35*	6
CC(=O)Nc1ccc(C(=O)OCC(=O)NC2CCCCCCC2)cc1	4	x	i	-0.076	x
CCN(CC)c1nc2cc(C)ccc2cc1/C=C(\C#N)C(N)=O	-2	0.017	i	-0.53	x
C=CCCCCCCCCc1nc(=S)[nH][nH]1	-13	1.6	i	64*	16
O=C(O)c1cc(S(=O)(=O)O)ccc1O	2	x	i	-0.35	55*
C[n+]1ccn(CC(=O)c2ccc(Cl)cc2)c1	5	-0.02	i	0.57	39*
C=CCn1c(SCC(=O)N2CC(=O)Nc3ccccc32)nc2scc(-c3ccccc3)c2c1=O	-25	x	i	-0.6	81*
C=CCN1C(c2ccccc2)=CS/C1=C(/C#N)c1nnc(N2CCOCC2)n1-c1ccccc1	4	x	i	-1.3	52*
CCOC(=O)COc1ccccc1/C=C\[N+](=O)[O-]	-45	x	i	0.59	2
C/C(O)=c1/ccc2cccc3nc(C)nc1c23	-3	x	i	i	113*
O=c1oc(-c2ccccc2NS(=O)(=O)c2ccc3ccccc3c2)nc2ccccc12	30*	0.22	i	-0.099	39
CC1=C(C)CC(C(=O)NCCc2ccccc2)C(C(=O)O)C1 (centres undefined)	-2	-0.14	i	x	8
COc1ccc(C(=O)N(C)C2CCN(C)CC2)cc1S(=O)(=O)Nc1cc(Cl)ccc1Cl	x	x	i	0.18	x
Cc1ccn2c(NC(C)(C)C)c(-c3cccs3)nc2c1	10	0.17	i	-1.1	x
O=C(NC(=S)N1CCc2ccccc21)c1ccccc1Br	-20	x	i	60*	13
CC(C)(CO)CNC(=O)CC1C(=O)NCCN1CC(c1ccccc1)c1ccccc1 (centres undefined)	32*	-0.29	i	-0.047	x
Cc1c(Br)c(C(=O)NCc2cc3cc(Cl)ccc3[nH]2)nn1C	-6	-0.68	i	-0.69	1
SMILES	Arbovirus inh	ROMK primary	HSV augment	KCC2 mod	Measles CPE
CC(C)(C)SCCNC(=O)Nc1ccccc1	-1	x	i	0.53	35*
CC(Nc1nc(N2CCNCC2)nc2ccccc12)c1ccccc1 (centres undefined)	-35	-2.8	i	0.056	x
CC(C)(C)C1(O)CC(C(F)(F)F)=NN1C(=O)CCc1ccccc1 (centres undefined)	-6	-0.17	i	0.0029	x
CC(C)OC(=O)NCCOC(=O)Nc1cccc(Cl)c1	2	x	i	0.66	6
CCC1(C(=O)OC)NC(c2ccco2)C2C(=O)N(c3ccc(F)cc3)C(=O)C21 (centres undefined)	-1	0.66	i	-0.029	x
O=C(OCC#CCSc1nnc(-c2cccc3ccccc23)o1)c1cccs1	14	-1.2	i	x	7
C=C(C)CNC(=S)N/N=C1\CCCCc2ccccc21	24	x	i	11*	15
CCOc1ccc(N=Nc2c(=O)[nH]n3c(=O)c4c([nH]c23)CCCC4)cc1	60*	-0.0016	i	x	2
COc1ccc(C2C(C(=O)c3ccccc3)N3c4ccccc4C=CC3C2[N+](=O)[O-])cc1 (centres undefined)	-5	-3.7*	i	0.39	x
COc1ccc(CCN2C(=NC(=O)CC(C)C)SC3CS(=O)(=O)CC32)cc1OC (centres undefined)	x	-0.025	i	0.54	x
